Data: the supplement of paper PMC3484114
± gives the standard deviation.

tested on: OVCAR-3-derived ovarian cancer stem-like cells (spheroids); assay: cell growth relative to untreated control; higher = more growth (less inhibition); conditions: 2.29 µM; 96 h
Outline: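 Viability of stem-like cells from OVCAR-3 spheroids was assessed with TOX8 resazurin fluorescence at ex 560/em 590 nm. The cells had been trypsin-dissociated, seeded at 50,000 cells/mL in stem cell medium in ultra-low attachment 96-well plates and preincubated 24 h, then treated with compounds at 2.29 uM for 96 h at 37°C, 5% CO2, in 4 replicate wells, with fluorescence read after 4 h. Results were converted to percent growth against untreated wells after blank subtraction and Grubbs outlier removal.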

| SMILES | cell growth [%] |
| --- | --- |
| Oc1cc2c3c(c1)c1cc4c(cc1c[n+]3CC2)OCO4 | 97.7 ± 13 |
| CN(Cc1cnc2nc(N)nc(N)c2n1)c1ccc(C(=O)NC(CCC(=O)O)C(=O)O)c2ccccc12 (configuration not stated) | 84.7 ± 30 |
| CCc1cccc(CC)c1NC(=O)C(C#N)C1=C(Cl)C(=O)c2ccccc2C1=O (configuration not stated) | 70.3 ± 31 |
| Cc1ccccc1NC(=O)/C=N/O | 81 ± 7.2 |
| Nc1nc(N)c(N=Nc2ccccc2)c(=O)[nH]1 | 84.4 ± 21 |
| CN(C)c1cccc(/C=C(\C#N)c2ccccc2)c1 | 66.6 ± 7.2 |
| C=C(C)[C@@H]1CC[C@]2(C)CC[C@]3(C)[C@H](CC[C@@H]4[C@@]5(C)CC[C@H](O)C(C)(C)[C@@H]5CC[C@]43C)[C@@H]12 | 121 ± 19 |
| COc1cc2oc3cc(=O)cc4oc(-c5ccccc5)cc(c2c2c1CCC(c1ccccc1)O2)c43 (configuration not stated) | 150 ± 80 |
| O=C(O)CC(NC(=O)CP(=O)(O)O)C(=O)O (configuration not stated) | 106 ± 16 |
| NC(=O)N/N=C1\CC2C3CC4C2C4C13 (configuration not stated) | 106 ± 20 |
| O=C1Oc2ccccc2C1C/C(=N\Nc1ccccc1)c1ccccc1O (configuration not stated) | 158 ± 100 |
| CC(C)(C)NCCC(O)c1cc(C(F)(F)F)nc2c(C(F)(F)F)cccc12 (configuration not stated) | 108 ± 23 |
| Nc1ncnc2c1ncn2[C@@H]1O[C@H](CO)C[C@H]1O | 89.8 ± 18 |
| O=C(Nc1ccccc1-c1nn(C(=S)Nc2ccccc2)c(=S)n(C(=S)Nc2ccccc2)c1=O)C(F)(F)F | 84.8 ± 15 |
| O=C1CCC(c2ccccc2)=NN1c1nc2ccccc2s1 | 39.3 ± 10 |
| CC(C)(C)N(Cc1ccc2c(c1)OCO2)C(=O)/C=C\[S+]([O-])c1ccccc1 (configuration not stated) | 41.6 ± 10 |
| CC(C)N.CC(C)N.[Cl-].[Cl-].[OH-].[OH-].[Pt] | 65.4 ± 57 |
